Some test systems named below: DU-145 prostate; K-562 leukemia; MALME-3M melanoma; MDA-MB-231 breast; RXF 393 renal; SF-268 CNS; SF-295 CNS; SF-539 CNS; UACC-257 melanoma; M14 melanoma; HCT-15 colon; HT29 colon; SNB-75 CNS; SNB-19 CNS; U251 CNS; PC-3 prostate; SK-MEL-5 melanoma; UACC-62 melanoma; LOX IMVI melanoma; SK-MEL-28 melanoma.
What all share (assay): NCI-60 one-dose screen, 48 h (100 = growth as untreated, 0 = no growth, -100 = all killed)
Common to all, as to settings: 10 µM unless noted

The panel holds about 83,000 compounds, 20% with a hit somewhere; the sample as a whole holds those more often.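 Method: cells in 96-well plates; compound added at one concentration; 48 h incubation; percent growth measured; values under 10 scored active.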 A number with no mark means an inactive call. Activity calls are given as the source filed them.

As for `N#Cc1c(Nc2ccc(N3CCOCC3)cc2)nc(SCC(=O)c2ccc(Br)cc2)nc1-c1ccccc1`, the growth in the assay on DU-145 prostate is 106%; with K-562 leukemia it was 99.3%; with MALME-3M melanoma, 111%; with MDA-MB-231 breast it was 109%; in the assay on RXF 393 renal it was 126%; with SF-268 CNS, 103%. The growth was 104% in the assay on SF-295 CNS; 98.7% with SF-539 CNS; 102% in the assay on UACC-257 melanoma; 97.3% with M14 melanoma; 103% in the assay on HCT-15 colon; 98.3% in the assay with HT29 colon. Besides, the growth with SNB-75 CNS was 97.7%; in the assay with SNB-19 CNS, 117%; in the assay with U251 CNS, 101%; with PC-3 prostate it was 86.1%; in the assay on SK-MEL-5 melanoma, 102%; in the assay on UACC-62 melanoma it was 104%. Moreover, the growth in the assay on LOX IMVI melanoma was 100%; in the assay on SK-MEL-28 melanoma, 104%.

With `Cc1c(Cl)cccc1C(=O)Nc1nc2c(s1)CN(C(=O)c1ccc(C(F)(F)F)cc1)CC2`, the growth with DU-145 prostate was 15.7%; with K-562 leukemia, 10.3%; with MALME-3M melanoma, 44.6%; with MDA-MB-231 breast, 34.4%; in the assay with RXF 393 renal, 21.9%; in the assay on SF-268 CNS, 38.4%. Moreover, the growth in the assay on SF-295 CNS was 25.1%; in the assay with SF-539 CNS, -24.5% (active); in the assay with UACC-257 melanoma, 63.7%; in the assay with M14 melanoma, 10.2%; with HCT-15 colon it was 15%; in the assay on HT29 colon, 1.63% (active). Besides, the growth was 6.65% (active) in the assay with SNB-75 CNS; 34.6% with SNB-19 CNS; 17.7% in the assay with U251 CNS; 7.45% (active) in the assay with PC-3 prostate; 8.01% (active) in the assay with SK-MEL-5 melanoma; 37.6% in the assay with UACC-62 melanoma. Further, the growth is 20.2% in the assay on LOX IMVI melanoma and 59.1% in the assay on SK-MEL-28 melanoma.

For the molecule `Cc1ccc(-c2csc(NC(=O)c3ccccc3CN3C(=O)c4ccccc4C3=O)n2)cc1`, the growth in the assay with DU-145 prostate is 96.5%; with K-562 leukemia it was 100%; with MALME-3M melanoma, 93.7%; in the assay with MDA-MB-231 breast, 93.2%; in the assay with RXF 393 renal, 89.8%; with SF-268 CNS, 86.6%. Besides, the growth in the assay on SF-295 CNS was 95.6%; with SF-539 CNS, 98.4%; in the assay on UACC-257 melanoma it was 92.4%; with M14 melanoma, 106%; in the assay with HCT-15 colon, 90.8%; in the assay on HT29 colon, 97.1%. Besides, the growth is 87.3% in the assay with SNB-75 CNS; 91.8% with SNB-19 CNS; 95.5% with U251 CNS; 91.9% in the assay with PC-3 prostate; 95.5% in the assay on SK-MEL-5 melanoma; 76.6% with UACC-62 melanoma. Further, the growth in the assay with LOX IMVI melanoma is 99.3%; in the assay with SK-MEL-28 melanoma it was 99.9%.

In the case of `C=CCOC(=O)C1=C(C)N(CC)C(=O)NC1c1c(Cl)n(C)c2ccccc12` (stereo not given), the growth with DU-145 prostate was 106%; in the assay on K-562 leukemia, 99.1%; in the assay with MALME-3M melanoma, 99.3%; with MDA-MB-231 breast, 96.7%; with RXF 393 renal, 108%; with SF-268 CNS it was 92.9%. Besides, the growth in the assay with SF-295 CNS is 88.6%; in the assay with SF-539 CNS, 98.4%; in the assay with UACC-257 melanoma, 98.4%; in the assay on M14 melanoma it was 88.6%; with HCT-15 colon it was 82.5%; in the assay with HT29 colon, 89.8%. For the same molecule, the growth is 92.3% in the assay with SNB-75 CNS; 99.9% in the assay on SNB-19 CNS; 97.9% in the assay on U251 CNS; 87.7% in the assay on PC-3 prostate; 100% in the assay on SK-MEL-5 melanoma; 82.6% with UACC-62 melanoma. The growth in the assay on LOX IMVI melanoma was 88.6%; in the assay on SK-MEL-28 melanoma, 104%.

In the case of `CCNC(=O)Oc1ccc(/C(=C(/C)Cc2ccc(OC)cc2)c2ccc(OCCN3CCCCC3)cc2)cc1`, the growth in the assay on DU-145 prostate was 83.5%; in the assay with K-562 leukemia it was 0.352% (active); with MALME-3M melanoma, 68.1%; in the assay on MDA-MB-231 breast it was 78.4%; in the assay on RXF 393 renal it was 61.6%; in the assay with SF-268 CNS it was 70%. The growth is 82.6% with SF-295 CNS; 82.9% in the assay on SF-539 CNS; 95.3% in the assay with UACC-257 melanoma; -14.2% (active) in the assay on M14 melanoma; 38.9% in the assay with HCT-15 colon; 1.16% (active) in the assay with HT29 colon. Besides, the growth with SNB-75 CNS was 69%; with SNB-19 CNS, 76%; in the assay on U251 CNS, 47.5%; with PC-3 prostate, 55.6%; in the assay with SK-MEL-5 melanoma, 46.2%; with UACC-62 melanoma it was 58.4%. The growth was 60.9% in the assay with LOX IMVI melanoma and 67.6% in the assay on SK-MEL-28 melanoma.

Regarding `CS(=O)(=O)c1ccc(NC(=O)c2ccccc2)nc1`, the growth with DU-145 prostate is 108%; with K-562 leukemia it was 100%; in the assay with MALME-3M melanoma, 108%; in the assay on MDA-MB-231 breast, 99.1%; in the assay with RXF 393 renal, 106%; with SF-268 CNS, 107%. Further, the growth in the assay on SF-295 CNS is 106%; with SF-539 CNS, 104%; with UACC-257 melanoma it was 95.6%; in the assay on M14 melanoma, 115%; with HCT-15 colon, 104%; with HT29 colon it was 83.6%. Moreover, the growth in the assay on SNB-75 CNS is 104%; in the assay on SNB-19 CNS, 95.7%; with U251 CNS it was 102%; in the assay with PC-3 prostate, 93.6%; with SK-MEL-5 melanoma it was 101%; with UACC-62 melanoma, 95.4%. For the same molecule, the figures for the growth with LOX IMVI melanoma and with SK-MEL-28 melanoma were 98.6% and 112%, respectively.

For the molecule `O=C(C1=Cc2cc3ccccc3n2Cc2cnnn21)c1ccc(O)cc1`, the growth in the assay on DU-145 prostate is 89.9%; in the assay on K-562 leukemia, 11%; in the assay with MALME-3M melanoma, 57.8%; in the assay on MDA-MB-231 breast, 75.5%; in the assay with RXF 393 renal, 59%; in the assay on SF-268 CNS, 71.9%. Also, the growth in the assay on SF-295 CNS was 56.9%; with SF-539 CNS, 61.5%; in the assay with UACC-257 melanoma, 84%; in the assay on M14 melanoma, 24.9%; in the assay with HCT-15 colon it was 37.3%; with HT29 colon, 27.3%. In addition, the growth with SNB-75 CNS was 31%; in the assay with SNB-19 CNS, 63.2%; in the assay with U251 CNS, 53.5%; in the assay on PC-3 prostate, 62.4%; in the assay on SK-MEL-5 melanoma it was 54.2%; in the assay with UACC-62 melanoma, 32.9%. The growth is 50.6% in the assay on LOX IMVI melanoma and 66.8% in the assay with SK-MEL-28 melanoma.

Source of the values: PubChem BioAssay (NCI).
